This passage reports outcome and AC50 results from PubChem BioAssay (EPA / NIEHS).

Inconclusive results are not listed. The source made the active and inactive calls. Rule for the calls, unless noted: active = hit-call score of the fitted dose curve at least 0.9, where 1 is the maximum; inconclusive = response in the unintended direction; inactive = score below 0.9.

What is called AC50 is the concentration at which the activity in the assay is half-maximal.

A short description of experiment [1]: TOX21_p53_BLA_p2_viability: Viability Assessment in the Tox21 HCT-116 p53 Agonism Beta-lactamase Assay, Phase 2 (AID 2283591).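 Note: actives lower the ATP signal meaning cytotoxicity.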 The gist of the method:
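HCT116 p53-bla cells, 4000/well, dosed after 5 h plating (217-fold dilution of DMSO stocks) and incubated 16 h at 37C. Viability taken as cellular ATP by CellTiter-Glo luminescence after 30 min RT; signal loss marks cytotoxicity.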

Experiment [2] concerns the target Cellular tumor antigen p53 (Homo sapiens) (UniProt P04637). The experiment in a line: TOX21_p53_BLA_p2_ratio: Tox21 HCT-116 p53 Agonism Beta-lactamase Assay, Ratio, Phase 2 (AID 2283592). The gist of the method:
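An inducible beta-lactamase reporter in HCT116 cells signals p53 pathway activation. After 16 h chemical exposure at 37C, cells load CCF4-AM substrate for 2 h at room temperature; activity is the cleaved/uncleaved emission ratio relative to DMSO.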

Experiment [3] can be described thus: TOX21_p53_BLA_p3_viability: Viability Assessment in the Tox21 HCT-116 p53 Agonism Beta-lactamase Assay, Phase 3 (AID 2283593).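 Note: cells exposed to compound for 16 h before reading.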 In outline:
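HCT116 cells, 4000/well, dosed 5 h after plating by pin transfer (217-fold dilution from DMSO stock) and incubated 16 h at 37C, 5% CO2. Viability read as ATP luminescence with CellTiter-Glo after 30 min at room temperature.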

Experiment [4] addresses Cellular tumor antigen p53 (Homo sapiens) (UniProt P04637). The experiment in a line: TOX21_p53_BLA_p3_ratio: Tox21 HCT-116 p53 Agonism Beta-lactamase Assay, Ratio, Phase 3 (AID 2283596). The gist of the method: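 HCT116 p53-bla cells (4000/well) given compound in DMSO (217-fold dilution) after 5 h, incubated 16 h at 37C. CCF4-AM substrate 2 h at room temperature; 460/530 nm emission ratio, gain fitted against DMSO.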

A short description of experiment [5]: TOX21_p53_BLA_p4_viability: Viability Assessment in the Tox21 HCT-116 p53 Agonism Beta-lactamase Assay, Phase 4 (AID 2283597).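 Note: hits lower the luminescence signal meaning cytotoxicity.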 In outline:
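Compound exposure of HCT116 cells lasts 16 h at 37C, 5% CO2, with DMSO stocks diluted 217-fold. Cellular ATP is then quantified by CellTiter-Glo luminescence after 30 min at room temperature.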

For experiment [6], the target named is Cellular tumor antigen p53 (Homo sapiens) (UniProt P04637). The experiment in a line: TOX21_p53_BLA_p5_ratio: Tox21 HCT-116 p53 Agonism Beta-lactamase Assay, Ratio, Phase 5 (AID 2283599). In outline: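 HCT-116 p53-bla cells (4000/well) plated 5 h, dosed with compound (217-fold DMSO dilution) for 16 h at 37 C; CCF4-AM substrate 2 h at room temperature. Activity is the 460/530 nm emission ratio (405 nm excitation), fitted in gain-of-signal direction versus DMSO.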

The nature of experiment [7]: TOX21_p53_BLA_p5_viability: Viability Assessment in the Tox21 HCT-116 p53 Agonism Beta-lactamase Assay, Phase 5 (AID 2283600). The gist of the method: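 Counter-readout for cytotoxicity: ATP-dependent luminescence from CellTiter-Glo, read in the beta-lactamase wells after 30 min at RT, following a 16 h compound exposure at 37C.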
The target in experiment [8] is Cellular tumor antigen p53 (Homo sapiens) (UniProt P04637). The experiment in a line: TOX21_p53_BLA_p4_ratio: Tox21 HCT-116 p53 Agonism Beta-lactamase Assay, Ratio, Phase 4 (AID 2283601). In outline: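 HCT-116 p53 beta-lactamase reporter cells (4000/well) preincubated 5 h, then compound (217-fold dilution of DMSO stock) for 16 h at 37C. CCF4-AM substrate added 2 h at room temperature; 460/530 nm emission ratio fitted upward versus DMSO.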

The target in experiment [9] is PGR (gene 5241) (UniProt P06401). The experiment in a line: TOX21_PR_BLA_Followup_Agonist_ratio: Tox21 HEK293 Progesterone Receptor (PR) Agonism Beta-lactamase Follow-Up Assay, Ratio (AID 2283933). In outline:
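PR-UAS-bla HEK293T cells in medium with 2% charcoal-stripped FBS were dosed after 6 h plating and incubated 16 h at 37C. LiveBLAzer FRET substrate was added for 2 h at room temperature. Cleaved/uncleaved substrate ratio fitted against DMSO; CellTiter-Glo viability run in the same wells.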

Experiment [10] has the same target. The experiment in a line: TOX21_PR_BLA_Followup_Antagonist_ratio: Tox21 HEK293 Progesterone Receptor (PR) Antagonism Beta-lactamase Follow-Up Assay, Ratio (AID 2283934). In outline:
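PR-UAS-bla HEK293T cells, 3,000/well in 2% charcoal-stripped FBS, given compound plus 1nM R5020 agonist for 16 hr at 37C. Beta-lactamase FRET substrate 2 hours, ratio cleaved/uncleaved fluorescence; viability by CellTiter-Glo in same wells.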

Experiment [11] can be described thus: TOX21_PR_BLA_Followup_Agonist_viability: Viability Assessment in the Tox21 HEK293 Progesterone Receptor (PR) Agonism Beta-lactamase Follow-Up Assay (AID 2283935).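 Note: signal loss means lower viability so actives are cytotoxic.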 In outline: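 PR-UAS-bla HEK293T cells in 2% charcoal-stripped FBS medium, plated 6 hr before compound addition, exposed 16 hr at 37C. Viability read by CellTiter-Glo ATP luminescence after 30 min at room temperature, in the same wells as the beta-lactamase readout.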

Experiment [12] can be described thus: TOX21_PR_BLA_Followup_Antagonist_viability: Viability Assessment in the Tox21 HEK293 Progesterone Receptor (PR) Antagonism Beta-lactamase Follow-Up Assay (AID 2283936).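 Note: hits lower the luminescence signal meaning cytotoxicity.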 In outline:
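PR-UAS-bla HEK293T cells (3,000/well, 2% charcoal-stripped FBS) given compound plus R5020 agonist, 16 h at 37C. CellTiter-Glo added after bla read, 30 min at room temperature; luminescence loss indicates cytotoxicity.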

The target in experiment [13] is PGR (gene 5241) (UniProt P06401). The experiment in a line: TOX21_PR_LUC_Followup_Agonist: Tox21 HEK293 Progesterone Receptor (PR) Agonism Luciferase Follow-Up Assay (AID 2283937; active = hit-call score of the fitted dose curve at least 0.9, where 1 is the maximum; inactive = score below 0.9). In outline: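 HEK293-PR-A-luc cells, conditioned 5 days in 10% charcoal-stripped FBS medium, seeded 3,000/well for 5 h, then compound-treated 16 h at 37C. ONE-Glo luminescence read after 30 min at room temperature; gain of signal versus DMSO.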

The target is the same in experiment [14]. Nature of the experiment: TOX21_PR_LUC_Followup_Antagonist: Tox21 HEK293 Progesterone Receptor (PR) Antagonism Luciferase Follow-Up Assay (AID 2283938).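 Note: curve fitted upward as signal gain over DMSO baseline despite antagonist label.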 In outline:
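A follow-up to the PR bla screen using HEK293-PR-A-luc cells, multiplexed with cell viability to flag cytotoxicity. Reporter luminescence after 16 h compound exposure was analysed relative to DMSO.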

The nature of experiment [15]: TOX21_PR_LUC_Followup_Agonist_viability: Viability Assessment in the Tox21 HEK293 Progesterone Receptor (PR) Agonism Luciferase Follow-Up Assay (AID 2283941).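 Note: loss of signal means cytotoxicity so actives lower viability.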 The gist of the method:
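HEK293-PR-A-luc cells, kept in 10% charcoal-stripped FBS medium, were treated with compounds for 16 h at 37C. Viability read as cellular ATP by luciferase-coupled luminescence; loss of signal indicates cytotoxicity.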

In experiment [16] the target is Thyroid hormone receptor alpha (Rattus norvegicus) + Thyroid hormone receptor beta (Rattus norvegicus) (UniProt P18113+P63059). The experiment in a line: TOX21_TR_LUC_GH3_Antagonist_Followup: Tox21 GH3 Thyroid Hormone Receptor Antagonism Luciferase Follow-Up Assay (AID 2283942). In outline:
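Antagonist mode: GH3 cells seeded 1,500/well, compounds at 15 concentrations (92 uM to 5nM final) plus T3 at 1.0 nM final, 24 h at 37C. Luciferase read with ONE-Glo after 30 min at room temperature.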

Experiment [17] deals with THRB (gene 7068) (UniProt P10828). Nature of the experiment: TOX21_TRB_BLA_Antagonist_Followup_ratio: Tox21 Thyroid Hormone Receptor beta Antagonism Beta-lactamase (BLA) Follow-Up Assay, Ratio (AID 2283958). The gist of the method: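 HEK293T cells with a GAL4-TRb LBD fusion and UAS-bla reporter, 3,000 cells/well in phenol red-free DMEM with 2% charcoal-stripped FBS. Exposed 18 h at 37C to 11 concentrations in triplicate; CCF4 460:530 nm ratio after 2 h, DMSO-referenced.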

The nature of experiment [18]: TOX21_TRB_BLA_Antagonist_Followup_viability: Viability Assessment in the Tox21 Thyroid Hormone Receptor beta Antagonism Beta-lactamase (BLA) Follow-Up Assay (AID 2283961). In outline:
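Cytotoxicity is measured in parallel with the antagonist-mode TRβ beta-lactamase screen, using ATP-coupled luciferase luminescence. Engineered HEK293T cells are treated for 18 h with 11-point compound series in triplicate.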

The target of experiment [19] is THRB (gene 7068) (UniProt P10828). Nature of the experiment: TOX21_TRB_COA_Antagonist_Followup_ratio: Tox21 Thyroid Hormone Receptor beta Antagonism through Coactivator Recruitment Follow-Up Assay, Ratio (AID 2283967). In outline:
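Cell-free TR-FRET: GST-TRb LBD (5.0 nM) with fluorescein-SRC-2 peptide (200 nM) and Tb anti-GST antibody (2 nM), 0.10% BSA. 520:495 nm emission ratio normalized to DMSO (0%) and T3 (100%).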

Experiment [20] addresses Retinoic acid receptor RXR-alpha (Homo sapiens) (UniProt P19793). Nature of the experiment: TOX21_TR_RXR_BLA_Antagonist_Followup_ratio: Tox21 Thyroid Hormone Receptor beta Retinoid X Receptor alpha (RXRa) Antagonism Beta-lactamase (BLA) Follow-Up Assay, Ratio (AID 2283972). In outline: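 Antagonist mode used GAL4 UAS-driven beta-lactamase in HEK293T cells expressing RXRa, treated for 16 h with compound concentration series. Activity was taken from the blue/green (460:530 nm) ratio of cleaved to uncleaved substrate.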

Experiment [21] is described as follows: TOX21_TR_RXR_BLA_Antagonist_Followup_viability: Viability Assessment in the Tox21 Thyroid Hormone Receptor beta Retinoid X Receptor alpha (RXRa) Antagonism Beta-lactamase (BLA) Follow-Up Assay (AID 2283979). In outline:
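RXRa-bla HEK293T cells (2,500/well, phenol red-free DMEM, 2% charcoal-stripped FBS) were attached 5 h, then exposed to compounds at 11 concentrations in triplicate for 16 h at 37C. Viability measured by CellTiter-Glo ATP luminescence, bidirectional fitting versus DMSO.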

Chain of Cellular tumor antigen p53 (Homo sapiens) (P04637 whole entry, looked up): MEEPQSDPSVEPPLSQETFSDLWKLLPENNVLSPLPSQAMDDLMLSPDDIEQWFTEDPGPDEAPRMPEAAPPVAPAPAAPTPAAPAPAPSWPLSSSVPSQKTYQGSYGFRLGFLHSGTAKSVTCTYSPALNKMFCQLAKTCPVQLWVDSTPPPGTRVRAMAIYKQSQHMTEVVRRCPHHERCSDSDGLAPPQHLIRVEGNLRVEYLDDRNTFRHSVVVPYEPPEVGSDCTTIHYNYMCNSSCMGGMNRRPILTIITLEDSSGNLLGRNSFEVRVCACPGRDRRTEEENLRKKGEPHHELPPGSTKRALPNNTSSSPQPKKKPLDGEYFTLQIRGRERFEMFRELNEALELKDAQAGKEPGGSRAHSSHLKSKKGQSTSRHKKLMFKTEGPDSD
Chain of PGR (gene 5241) (P06401 whole entry, looked up): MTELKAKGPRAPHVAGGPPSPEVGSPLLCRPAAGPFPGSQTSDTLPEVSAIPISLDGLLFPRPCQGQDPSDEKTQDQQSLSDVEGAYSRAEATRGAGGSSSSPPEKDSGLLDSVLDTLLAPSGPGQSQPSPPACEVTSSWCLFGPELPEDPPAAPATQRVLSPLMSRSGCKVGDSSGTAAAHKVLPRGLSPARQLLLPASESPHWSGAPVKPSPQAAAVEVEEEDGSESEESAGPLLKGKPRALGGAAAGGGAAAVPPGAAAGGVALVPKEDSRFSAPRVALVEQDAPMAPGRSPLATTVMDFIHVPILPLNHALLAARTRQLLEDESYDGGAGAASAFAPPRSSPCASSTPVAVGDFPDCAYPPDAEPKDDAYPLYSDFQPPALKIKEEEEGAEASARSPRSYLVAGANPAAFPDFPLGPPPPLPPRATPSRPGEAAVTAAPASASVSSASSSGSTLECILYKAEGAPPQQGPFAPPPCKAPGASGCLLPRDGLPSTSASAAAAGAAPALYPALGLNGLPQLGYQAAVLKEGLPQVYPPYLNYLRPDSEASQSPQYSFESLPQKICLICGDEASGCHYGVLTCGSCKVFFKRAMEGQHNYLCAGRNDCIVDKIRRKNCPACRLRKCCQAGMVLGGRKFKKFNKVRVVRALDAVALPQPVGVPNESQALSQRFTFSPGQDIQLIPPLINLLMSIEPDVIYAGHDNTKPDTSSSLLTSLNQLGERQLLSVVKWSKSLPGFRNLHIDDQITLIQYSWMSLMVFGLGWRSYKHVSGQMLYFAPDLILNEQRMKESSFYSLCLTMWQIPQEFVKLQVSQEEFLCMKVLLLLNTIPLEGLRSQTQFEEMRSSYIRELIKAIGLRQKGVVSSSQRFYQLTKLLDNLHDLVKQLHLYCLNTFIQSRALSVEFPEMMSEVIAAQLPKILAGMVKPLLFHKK
Chain of THRB (gene 7068) (P10828 whole entry, looked up, the tested form may be a part): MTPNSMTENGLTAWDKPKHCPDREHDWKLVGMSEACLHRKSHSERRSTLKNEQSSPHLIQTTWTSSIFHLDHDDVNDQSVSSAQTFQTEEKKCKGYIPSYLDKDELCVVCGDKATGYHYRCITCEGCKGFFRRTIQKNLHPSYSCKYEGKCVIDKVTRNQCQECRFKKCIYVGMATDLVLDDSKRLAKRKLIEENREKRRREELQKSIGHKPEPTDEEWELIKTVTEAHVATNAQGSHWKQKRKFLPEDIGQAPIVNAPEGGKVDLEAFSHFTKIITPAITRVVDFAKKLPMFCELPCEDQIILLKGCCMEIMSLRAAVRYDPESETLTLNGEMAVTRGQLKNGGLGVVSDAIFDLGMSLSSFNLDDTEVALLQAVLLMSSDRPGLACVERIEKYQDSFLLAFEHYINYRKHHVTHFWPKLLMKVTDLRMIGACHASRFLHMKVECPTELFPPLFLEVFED
Chain of Retinoic acid receptor RXR-alpha (Homo sapiens) (P19793 whole entry, looked up, the tested form may be a part): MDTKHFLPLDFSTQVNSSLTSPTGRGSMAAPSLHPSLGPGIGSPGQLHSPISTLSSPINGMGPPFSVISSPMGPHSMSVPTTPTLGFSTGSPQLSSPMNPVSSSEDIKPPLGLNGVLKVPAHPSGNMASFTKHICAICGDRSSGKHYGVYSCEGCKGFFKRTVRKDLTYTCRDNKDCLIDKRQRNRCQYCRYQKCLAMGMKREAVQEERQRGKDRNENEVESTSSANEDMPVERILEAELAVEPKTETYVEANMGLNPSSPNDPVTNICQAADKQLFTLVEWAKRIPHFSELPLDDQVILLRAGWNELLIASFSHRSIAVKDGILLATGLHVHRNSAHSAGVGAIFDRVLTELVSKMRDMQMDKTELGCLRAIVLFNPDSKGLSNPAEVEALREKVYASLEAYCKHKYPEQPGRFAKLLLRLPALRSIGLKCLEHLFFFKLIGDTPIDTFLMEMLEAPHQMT

Take `C[C@]12Cc3nonc3C[C@@H]1CC[C@@H]1[C@@H]2CC[C@@]2(C)[C@H]1CC[C@]2(C)O`: the compound was classed as inactive in experiment [1], in [2], in [4], in experiment [6], in experiment [7] and in [8]. For the same compound, the outcome (with PGR (gene 5241) [10]; in experiment [12]; in the experiment with PGR (gene 5241) [14]; in [15]) was inactive. Also, the AC50 in [3] is 25.7 µM (active); in experiment [5], 23 µM (active); with PGR (gene 5241) [9], 6.11 µM (active); in [11], 35.1 µM (active); in the experiment with PGR (gene 5241) [13], 0.862 µM (active).

Regarding `COC1=CC(=O)O[C@@H](/C=C/c2ccc3c(c2)OCO3)C1`, the outcome in experiment [1], in experiment [2], in experiment [3], in experiment [4], in experiment [5] and in experiment [6] was inactive. Further, the call (in experiment [7]; in experiment [8]; in experiment [16]; with THRB (gene 7068) [17]; in experiment [18]; in the experiment with THRB (gene 7068) [19]) was inactive. Besides, the outcome in experiment [20] and in [21] was inactive.

`Oc1ccc(Cl)c(Cl)c1Cl`: the call in experiment [1], in experiment [2], in experiment [3], in experiment [4], in experiment [5] and in experiment [6] was inactive. The result in [7] and in [8] was inactive.

For the compound `Oc1cccc[c]1[Hg][Cl]`, the AC50 in experiment [1] is 4.03 µM (active); in [2], 8.58 µM (active); in experiment [3], 9.5 µM (active); in [4], 18.6 µM (active); in experiment [5], 4.24 µM (active); in [6], 6.39 µM (active). Further, the figures for the concentration at half-maximal activity (AC50) in experiment [7] and in [8] were 3.94 µM (active) and 8.72 µM (active), respectively.
